From PubChem BioAssay (NCATS)
“And” between values parts separate entries of the source, which are not always exact repeats. Identical values can stand only once. Inconclusive results are not listed. The source made the active and inactive calls. Calls come from the whole dose curve; as a rule, active = well fitted curve in the direction sought with a large enough effect; inconclusive = small, poorly fitted or top-dose-only effect, or another doubt; inactive = no such curve, though single readings can be large; an effect the other way counts as inactive or inconclusive.

What was measured:
[1] = tested on: CRL-7250; test: Cytotoxic Profiling of Annotated Libraries Using Quantitative High-Throughput Screening (AID 1296008); conditions: Five cell lines viability, CellTiter-Glo ATP luminescence, 48-72 h; max response: stronger effect = lower value; note: nearly all actives have a fitted effect of over 60% in size; for max response: % is set by controls: 0 for no effect and ±100 for the full control effect
How it was run: (§1)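 Cells exposed to compounds for 48 or 72 hr at 37 degrees Celsius. Viability read as ATP-coupled luminescence with CellTiter-Glo after 10 min at room temperature.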

[2] = tested on: HaCat; test: as above; conditions: Five cell lines viability, CellTiter-Glo ATP luminescence, 48-72 h; max response: stronger effect = lower value
How it was run: as §1

[3] = tested on: KB-3-1; test: as above; conditions: Five cell lines viability, CellTiter-Glo ATP luminescence, 48-72 h; max response: stronger effect = lower value
How it was run: as §1

[4] = tested on: NIH3T3; test: as above; conditions: Five cell lines viability, CellTiter-Glo ATP luminescence, 48-72 h; max response: stronger effect = lower value
How it was run: as §1

[5] = tested on: HACAT; test: qHTS assay to identify novel small-molecules to repurpose for Merkel cell carcinoma treatment (AID 1296009); conditions: MCC and control cell lines, CellTiter-Glo viability, 72 h; at 44.8 µM (top of the series) unless noted; note: nearly all actives have a fitted effect of over 60% in size
How it was run: (§2)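 Dose-response viability screen; 72 hr exposure at 37 degree celsius; CellTiter-Glo added, 10 min room temperature, luminescence read; RLUs scaled between no-cell and DMSO wells.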

[6] = tested on: MCC-13; test: as above; conditions: MCC and control cell lines, CellTiter-Glo viability, 72 h; series mostly up to 46 µM
How it was run: as §2

[7] = tested on: MKL-2; test: as above; conditions: MCC and control cell lines, CellTiter-Glo viability, 72 h; series mostly up to 46 µM
How it was run: as §2

[8] = tested on: NIH3T3; test: as above; conditions: MCC and control cell lines, CellTiter-Glo viability, 72 h; at 44.8 µM (top of the series) unless noted
How it was run: as §2

[9] = tested on: UISO; test: as above; conditions: MCC and control cell lines, CellTiter-Glo viability, 72 h; series mostly up to 46 µM
How it was run: as §2

[10] = tested on: WaGa; test: as above; conditions: MCC and control cell lines, CellTiter-Glo viability, 72 h; series mostly up to 46 µM
How it was run: as §2

[11] = tested on: C33A; test: Primary qHTS to identify gynecologic anti-cancer compounds using libraries of approved drugs and bioactive compounds (AID 1345084); conditions: Gynecologic cancer cell panel viability, ATPlite luminescence, 48 h; series mostly up to 57.5 µM; note: nearly all actives have a fitted effect of over 55% in size
How it was run: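 ATP-based viability (ATPlite), 1,000 cells/well, 16 h pre-incubation, 48 h compound at 37 C, 5% CO2, 15 min RT before read.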

[12] = tested on: W2; test: qHTS profiling for inhibitors of Plasmodium falciparum proliferation (AID 504749); note: nearly all actives have a fitted effect of over 60% in size; conditions: P. falciparum in erythrocytes, SYBR Green DNA, 72 h; series mostly up to 28.7 µM
How it was run: (§3)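 Each compound contacts P. falciparum-infected red blood cells for 72 h at 37 C; lysis buffer (Tris, EDTA, saponin, Triton X, SYBR Green I) is added and fluorescence measured next morning; values normalized to controls.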

[13] = tested on: HEK293; test: Cytotoxic Profiling of Annotated Libraries Using Quantitative High-Throughput Screening (AID 1296008); conditions: Five cell lines viability, CellTiter-Glo ATP luminescence, 48-72 h; max response: stronger effect = lower value; note: nearly all actives have a fitted effect of over 60% in size; for max response: % is set by controls: 0 for no effect and ±100 for the full control effect
How it was run: as §1

[14] = tested on: MKL-1; test: qHTS assay to identify novel small-molecules to repurpose for Merkel cell carcinoma treatment (AID 1296009); conditions: MCC and control cell lines, CellTiter-Glo viability, 72 h; series mostly up to 46 µM; note: nearly all actives have a fitted effect of over 60% in size
How it was run: as §2

[15] = tested on: SC27B; test: qHTS profiling for inhibitors of Plasmodium falciparum proliferation (AID 504749); note: nearly all actives have a fitted effect of over 60% in size; conditions: P. falciparum in erythrocytes, SYBR Green DNA, 72 h; series mostly up to 28.7 µM
How it was run: as §3

[16] = tested on: TAB109; test: as above; conditions: P. falciparum in erythrocytes, SYBR Green DNA, 72 h; series mostly up to 28.7 µM
How it was run: as §3

[17] = tested on: TAB113; test: as above; conditions: P. falciparum in erythrocytes, SYBR Green DNA, 72 h; series mostly up to 28.7 µM
How it was run: as §3

[18] = tested on: TAB165; test: as above; conditions: P. falciparum in erythrocytes, SYBR Green DNA, 72 h; series mostly up to 28.7 µM
How it was run: as §3

[19] = tested on: MCC-26; test: qHTS assay to identify novel small-molecules to repurpose for Merkel cell carcinoma treatment (AID 1296009); conditions: MCC and control cell lines, CellTiter-Glo viability, 72 h; series mostly up to 46 µM; note: nearly all actives have a fitted effect of over 60% in size
How it was run: as §2

[20] = tested on: HEK293T; test: as above; conditions: MCC and control cell lines, CellTiter-Glo viability, 72 h; at 44.8 µM (top of the series) unless noted
How it was run: as §2
Potency is the fitted concentration of half-maximal effect.

CN(C)C(=O)[C@H](O)[C@H](Cc1ccccc1)NC(=O)c1cc2cc(Cl)ccc2[nH]1
active: Potency [9] 4.18 µM
inactive: outcome [1] | max response [2] -6.71% | outcome [2] | max response [3] -0.73% | outcome [3] | max response [4] -4.58% | outcome [4] | outcome [5] | Potency [6] | Potency [7] | outcome [8] | Potency [10] | Potency [11]

O=C1CCc2ccc(OCCCCN3CCN(c4cccc(Cl)c4Cl)CC3)cc2N1
active: Potency [12] 9.53 µM | Potency [13] 16.8 µM
inactive: outcome [2] | max response [3] -20.7% | max response [4] -18.1% | outcome [5] | Potency [6] | Potency [14] | Potency [9] | Potency [10] | Potency [11]

CCCCN(CCCC)CCC(O)c1cc2c(Cl)cc(Cl)cc2c2cc(C(F)(F)F)ccc12 (configuration not stated)
inactive: Potency [11]
active: Potency [15] 0.0126 µM | Potency [16] 0.0071 µM | Potency [17] 0.0079 µM | Potency [18] 0.0079 µM

C=CCc1cc(OC)c(O)c(C(=O)NCCO)c1
inactive: Potency [15] | Potency [16] | Potency [17] | Potency [18] | Potency [12] | max response [13] -0.342% | max response [2] -2.64% | outcome [2] | max response [3] 8.32% and 9.16% | max response [4] -1.28% and -4.54% | outcome [5] | Potency [6] | Potency [19] | Potency [14] | Potency [7] | Potency [9] | Potency [10] | Potency [11]

COc1cc2c(N3CCN(C(=O)Nc4ccc(OC(C)C)cc4)CC3)ncnc2cc1OCCCN1CCCCC1
active: Potency [13] 18.7 µM
inactive: max response [1] -25.9% and -20.4% | max response [2] 3.85% and 0.506% | max response [3] -30.9% and -5.38% | max response [4] -26.1% | Potency [6] | Potency [14] | Potency [7] | Potency [9] | Potency [10] | Potency [11]

COc1c2occc2cc2ccc(=O)oc12
inactive: Potency [11]

CN1C(C(=O)Nc2ccccn2)=C(O)c2sccc2S1(=O)=O
inactive: Potency [15] | Potency [16] | Potency [17] | Potency [18] | Potency [12] | Potency [11]

Cc1cccc(C)c1OCC(=O)N[C@@H](Cc1ccccc1)[C@@H](O)C[C@H](Cc1ccccc1)NC(=O)[C@H](C(C)C)N1CCCNC1=O
active: Potency [15] 1.12 µM | Potency [16] 2.82 µM | Potency [17] 1.78 µM | Potency [18] 1 µM | Potency [12] 1.69 µM
inactive: Potency [11]

Cc1cc(Cl)ccc1OCCCC(=O)NO
active: Potency [14] 14.8 µM
inactive: max response [1] -2.51% | max response [2] 3.7% | outcome [3] | Potency [6]

CCc1nc(N)nc(N)c1-c1ccc(Cl)cc1
inactive: Potency [15] | Potency [16] | Potency [17] | max response [1] -18.3% | max response [2] 3.72% | Potency [19] | Potency [14] | Potency [7]
active: Potency [18] 0.178 µM | Potency [13] 6.68 µM and 18.7 µM | Potency [4] 8.41 µM and 9.35 µM | Potency [10] 11.9 µM | Potency [11] 5.01 µM

O=c1ccc2ccc(O)c(O)c2o1
inactive: outcome [13] | outcome [2] | outcome [3] | max response [4] -1.87% | outcome [5] | outcome [20] | Potency [6] | Potency [9]

Cc1cc(O)c2c(c1)C(=O)c1cc(O)cc(O)c1C2=O
inactive: outcome [1] | max response [2] -5.49% | max response [3] -3.32% | max response [4] 0.664% | Potency [6] | Potency [19] | Potency [14] | Potency [7] | Potency [9] | Potency [10]

O=c1cc(N2CCOCC2)oc2c(-c3ccccc3)cccc12
inactive: Potency [6] | Potency [19] | Potency [14] | Potency [7] | Potency [9] | Potency [10]

Cc1cccc(C#Cc2ccccc2)n1
inactive: max response [2] -25.8% | max response [3] 9.05% | max response [4] -0.211% | Potency [6] | Potency [14] | Potency [7] | Potency [9] | Potency [10]
